Experimental data taken from article PMC11006913.
Where a chain is given by its changes, count along the chain named.

What was measured:
NKX2-6 [1] = target: T1, NKX2-6 (Homo sapiens, UniProt A6NCS4 118-204); assay: PBM; 200 nM protein, PBS; conditions: dsDNA, one strand shown
T1 sequence: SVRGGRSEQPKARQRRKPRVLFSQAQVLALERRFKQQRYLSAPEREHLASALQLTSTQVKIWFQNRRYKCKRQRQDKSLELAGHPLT

NKX2-6 [2] = target: T2, NKX2-6 (Homo sapiens, UniProt A6NCS4 118-204, F151L); assay: PBM; 200 nM protein, PBS; conditions: dsDNA, one strand shown
T2 sequence: T1 sequence with F34L

| Sequence | binding signal (NKX2-6 [1]) | binding signal (NKX2-6 [2]) |
| --- | --- | --- |
| CCGCGTTC | 9.4 upbm affinity estimate (log intensity, higher = more binding, comparable within an allelic series) | 9.39 upbm affinity estimate (log intensity, higher = more binding, comparable within an allelic series) |
| CCTTAAGA | 12.4 upbm affinity estimate (log intensity, higher = more binding, comparable within an allelic series) | 10.1 upbm affinity estimate (log intensity, higher = more binding, comparable within an allelic series) |
| GCCGATCC | 9.45 upbm affinity estimate (log intensity, higher = more binding, comparable within an allelic series) | 9.3 upbm affinity estimate (log intensity, higher = more binding, comparable within an allelic series) |
| CCCGGAAA | 9.48 upbm affinity estimate (log intensity, higher = more binding, comparable within an allelic series) | 9.48 upbm affinity estimate (log intensity, higher = more binding, comparable within an allelic series) |
| ACCGTTTG | 9.46 upbm affinity estimate (log intensity, higher = more binding, comparable within an allelic series) | 9.44 upbm affinity estimate (log intensity, higher = more binding, comparable within an allelic series) |
| AAACACTA | 11.5 upbm affinity estimate (log intensity, higher = more binding, comparable within an allelic series) | 9.97 upbm affinity estimate (log intensity, higher = more binding, comparable within an allelic series) |
| CGTCCGTA | 9.42 upbm affinity estimate (log intensity, higher = more binding, comparable within an allelic series) | 9.44 upbm affinity estimate (log intensity, higher = more binding, comparable within an allelic series) |
| CAGATCCC | 9.68 upbm affinity estimate (log intensity, higher = more binding, comparable within an allelic series) | 9.49 upbm affinity estimate (log intensity, higher = more binding, comparable within an allelic series) |
| ATCACTCA | 12.1 upbm affinity estimate (log intensity, higher = more binding, comparable within an allelic series) | 9.9 upbm affinity estimate (log intensity, higher = more binding, comparable within an allelic series) |
| CCGGGTCC | 9.7 upbm affinity estimate (log intensity, higher = more binding, comparable within an allelic series) | 9.17 upbm affinity estimate (log intensity, higher = more binding, comparable within an allelic series) |
| ATACTTAG | 13.1 upbm affinity estimate (log intensity, higher = more binding, comparable within an allelic series) | 10.4 upbm affinity estimate (log intensity, higher = more binding, comparable within an allelic series) |
| CACCGTAG | 9.56 upbm affinity estimate (log intensity, higher = more binding, comparable within an allelic series) | 9.37 upbm affinity estimate (log intensity, higher = more binding, comparable within an allelic series) |
| AGCGGAGC | 9.34 upbm affinity estimate (log intensity, higher = more binding, comparable within an allelic series) | 9.31 upbm affinity estimate (log intensity, higher = more binding, comparable within an allelic series) |
| GTTGATGA | 10.9 upbm affinity estimate (log intensity, higher = more binding, comparable within an allelic series) | 9.75 upbm affinity estimate (log intensity, higher = more binding, comparable within an allelic series) |
| GTTAAGTA | 13.5 upbm affinity estimate (log intensity, higher = more binding, comparable within an allelic series) | 10.8 upbm affinity estimate (log intensity, higher = more binding, comparable within an allelic series) |
| ACACGCGG | 9.54 upbm affinity estimate (log intensity, higher = more binding, comparable within an allelic series) | 9.38 upbm affinity estimate (log intensity, higher = more binding, comparable within an allelic series) |
| CGGGATCC | 9.34 upbm affinity estimate (log intensity, higher = more binding, comparable within an allelic series) | 9.34 upbm affinity estimate (log intensity, higher = more binding, comparable within an allelic series) |
| AAATACTC | 11.4 upbm affinity estimate (log intensity, higher = more binding, comparable within an allelic series) | 9.88 upbm affinity estimate (log intensity, higher = more binding, comparable within an allelic series) |
| CCCAGCAG | 9.19 upbm affinity estimate (log intensity, higher = more binding, comparable within an allelic series) | 9.49 upbm affinity estimate (log intensity, higher = more binding, comparable within an allelic series) |
| GGGCGGCA | 9.62 upbm affinity estimate (log intensity, higher = more binding, comparable within an allelic series) | 9.36 upbm affinity estimate (log intensity, higher = more binding, comparable within an allelic series) |
| GACCACTC | 12.3 upbm affinity estimate (log intensity, higher = more binding, comparable within an allelic series) | 9.92 upbm affinity estimate (log intensity, higher = more binding, comparable within an allelic series) |
| AGTATGTA | 11.6 upbm affinity estimate (log intensity, higher = more binding, comparable within an allelic series) | 9.91 upbm affinity estimate (log intensity, higher = more binding, comparable within an allelic series) |
| AGTGGCTA | 11.9 upbm affinity estimate (log intensity, higher = more binding, comparable within an allelic series) | 9.95 upbm affinity estimate (log intensity, higher = more binding, comparable within an allelic series) |
| CGGCGGCC | 9.64 upbm affinity estimate (log intensity, higher = more binding, comparable within an allelic series) | 9.33 upbm affinity estimate (log intensity, higher = more binding, comparable within an allelic series) |
| CACACGGA | 9.29 upbm affinity estimate (log intensity, higher = more binding, comparable within an allelic series) | 9.43 upbm affinity estimate (log intensity, higher = more binding, comparable within an allelic series) |
| ACTTGACT | 12.4 upbm affinity estimate (log intensity, higher = more binding, comparable within an allelic series) | 10.4 upbm affinity estimate (log intensity, higher = more binding, comparable within an allelic series) |
| AAGGGTCA | 11.8 upbm affinity estimate (log intensity, higher = more binding, comparable within an allelic series) | 10 upbm affinity estimate (log intensity, higher = more binding, comparable within an allelic series) |
| CAGGGTCG | 9.43 upbm affinity estimate (log intensity, higher = more binding, comparable within an allelic series) | 9.26 upbm affinity estimate (log intensity, higher = more binding, comparable within an allelic series) |
| AGTGCCAC | 11.6 upbm affinity estimate (log intensity, higher = more binding, comparable within an allelic series) | 9.9 upbm affinity estimate (log intensity, higher = more binding, comparable within an allelic series) |
| TGGTACCA | 9.64 upbm affinity estimate (log intensity, higher = more binding, comparable within an allelic series) | 9.28 upbm affinity estimate (log intensity, higher = more binding, comparable within an allelic series) |
